Only some compounds are listed: those with a hit (about 2.9% of all), similar ones and a draw of the others.
D3 ag – agonists of human D3 dopamine receptor; P35462; D3R DiscoveRx beta-arrestin cells, luminescence, 90 min; max activation, %; 410,000 compounds, 0.58% hits; AID 652048; in the data active = max activation above about 30%
Target sequence (P35462 whole entry, looked up): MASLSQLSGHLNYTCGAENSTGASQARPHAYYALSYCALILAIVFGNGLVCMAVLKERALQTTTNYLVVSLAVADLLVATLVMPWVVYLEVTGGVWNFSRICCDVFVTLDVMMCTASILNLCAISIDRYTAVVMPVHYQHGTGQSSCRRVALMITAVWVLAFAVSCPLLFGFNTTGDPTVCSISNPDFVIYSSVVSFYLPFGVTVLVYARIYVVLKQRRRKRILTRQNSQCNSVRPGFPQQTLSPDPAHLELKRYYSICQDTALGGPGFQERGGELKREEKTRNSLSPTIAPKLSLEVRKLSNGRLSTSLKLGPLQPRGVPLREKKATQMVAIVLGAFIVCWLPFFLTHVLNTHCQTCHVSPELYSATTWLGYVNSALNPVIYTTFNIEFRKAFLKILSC
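Agonist mode: compounds and dopamine controls were applied to plated cells for 90 min at 37 degrees C after an overnight attachment at 1500 cells/well. Luminescent read-out followed 30 - 60 minutes at room temperature with DiscoveRx detection reagent.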
DRD3 antagonist – antagonists of human D3 dopamine receptor | P35462 | D3R cells, DiscoveRx beta-arrestin luminescence, antagonist mode; stronger effect = lower value | max response, negative = inhibition, % | 360,000 compounds, 2.5% hits | AID 652054; in the data active = max response below about -50%; inconclusive = no clear call, values can overlap the other calls
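Cells plated overnight at 1500 cells/well, then exposed to library compounds with dopamine controls for 90 minutes at 37 degrees C. DiscoveRx reagent added for 30–60 minutes at room temperature; luminescence read, quantitative HTS format.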
a7 integrin act – activators of alpha7 integrin expression for muscular dystrophy | alpha7betagal myoblasts, beta-gal FDG fluorescence, 48 h | Potency, µM (titrated, usually from 38.3 µM), most hits filed as activators | 350,000 compounds, 0.064% hits; active = well fitted activation curve with a large enough effect; inconclusive = small, poorly fitted or top-dose-only effect; inactive = no such curve, though single readings can be large or run the other way; note: nearly all actives have a fitted effect of over 60% in size
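Alpha7betagal+/- myoblasts (passage 13) were plated 16-24 hr, then exposed to compounds (1:260 dilution of DMSO stock) for 48 hours at 37C. After MPER lysis, β-galactosidase reporter activity was read as FDG fluorescence (ex 480/em 540) after 30 minutes.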
Each line names hits and unclear results; the compound was inactive in the other large screens; ! = not active in a repeat.

CC1=C(C(=O)NCc2ccccc2C)C2(CCCCC2)OC1=O	none (no result: DRD3 antagonist, a7 integrin act)
CC1CCN(CCCNC(=O)c2ccc(CSCc3cccc(Cl)c3)o2)CC1	DRD3 antagonist -62
O=C(NCc1ccc(F)cc1)c1cc(C2CCCN(C(=O)c3cccs3)C2)on1 (stereo unspecified)	none (no result: a7 integrin act)
O=C(c1cc(-c2ccc(Br)cc2)n[nH]1)N1CCN(S(=O)(=O)c2ccc(Br)s2)CC1	D3 ag 33.8 (no result: DRD3 antagonist, a7 integrin act)
Cc1ccc(S(=O)(=O)Cn2cnnn2)cc1	DRD3 antagonist -78
COc1cccc2c(SCC(=O)N/N=C/c3ccccc3)cc(C)nc12	none
CCCCNc1c(-c2ccc(SC3CCCCC3)cc2)nc2ccccn12	D3 ag 71.9!
CCOc1ccc2nc(SCC(=O)N3CCCCCC3)c(C#N)cc2c1	none
O=C(NC1CCCCC1)c1ccc(S(=O)(=O)N2CCCCC2)cc1	none
Cc1ccccc1-n1c(CSC(=N)N)nc2ccccc2c1=O	DRD3 antagonist -72
CC1CC(C)(C)Nc2ccc(OC(=O)c3ccco3)cc21 (stereo unspecified)	none
COc1ccc(C(=O)N(C)CC2CCN(CCc3cccc(C(F)(F)F)c3)CC2)cc1C	DRD3 antagonist -77
Cc1cccc(-c2cc(=O)c(C(=O)O)cn2-c2ccc(F)cc2F)c1	DRD3 antagonist -78.8
CC(C)(C)NC(=O)c1cc(Cl)ccc1[N+](=O)[O-]	none
O=c1[nH]c(SCc2ccccc2Cl)nc2c1CCC2	none
Cc1c(Cl)cccc1NC(=O)N1CCOc2ccccc21	none (no result: DRD3 antagonist, a7 integrin act)
CCOc1ccccc1N1CCN(CC(O)COc2ccc3c(C)cc(=O)oc3c2)CC1 (stereo unspecified)	DRD3 antagonist -70
COc1ccc(CCNC(=O)C(=O)NCC2CCCN2S(=O)(=O)c2ccc(OC)cc2)cc1 (stereo unspecified)	D3 ag 34
COc1cc(C(=O)NC(CCSC)C(=O)Nc2ccc(N3CCOCC3)cc2)cc(OC)c1OC (stereo unspecified)	DRD3 antagonist -73
Cc1ccc([C@H]2N[C@]3(CCCN(Cc4ccco4)C3=O)[C@H]3C(=O)N(Cc4ccccc4)C(=O)[C@@H]23)cc1	none
N#CC1=C(N)C(C#N)(C#N)[C@H](c2cccnc2)[C@H]2CN(C(=O)OCc3ccccc3)CC=C12	DRD3 antagonist inconclusive
CCNC(=S)NC1CC2CCCC(C1)N2CCc1ccccc1 (stereo unspecified)	none
FC(F)(F)c1ccc(Cl)c(Nc2nnc(-c3ccncc3)s2)c1	DRD3 antagonist -56 (no result: a7 integrin act)
FC(F)(F)Oc1ccccc1C(c1nnnn1Cc1ccccc1)N1CCN(C/C=C/c2ccccc2)CC1 (stereo unspecified)	DRD3 antagonist -66 (no result: a7 integrin act)
COc1ccc(-c2c(C#N)c(C)nc3c2C(=O)c2ccccc2-3)cc1	none
CN(C(=O)c1ccco1)c1nc(-c2ccc(F)cc2)cs1	none
CC1CCN(S(=O)(=O)c2ccc(NC(=O)CN3CCN(C)CC3)cc2)CC1	none
CS(=O)(=O)N1c2cccc3cccc(c23)S1(=O)=O	none
Cc1ccc(-c2nc(C(Cl)Cl)c3ccccc3n2)cc1	DRD3 antagonist -60.0
O=C(Nc1nc2c(F)cccc2s1)c1ccc([N+](=O)[O-])o1	DRD3 antagonist inconclusive
OCCN1CCN(CC(O)COc2ccc3c(c2)OCO3)CC1 (stereo unspecified)	DRD3 antagonist inconclusive
Cc1ccc(C(=O)Oc2ccccc2N2C(=O)C3CCC(C)CC3C2=O)cc1 (stereo unspecified)	none
Cc1ccccc1C(=O)c1c[nH]c(C(=O)N=CN(C)C)c1	none
Cc1ccc(-c2nn(-c3cccc(F)c3)cc2CN(Cc2nccn2C)C(C)C)o1	none
CC1=C(C(N)=O)C(c2cccs2)NC(=S)N1 (stereo unspecified)	none
CCOC(=O)[C@]12CCC=C1N(Cc1ccccc1)C(=O)[C@H](CC(=O)NCC13CC4CC(CC(C4)C1)C3)C2	DRD3 antagonist -53 (no result: a7 integrin act)
COc1cccc(C(NC(C)=O)c2nc(-c3ccncc3)cs2)c1 (stereo unspecified)	none (no result: a7 integrin act)
O=C(CCC1COc2ccccc2O1)Nc1cccnc1 (stereo unspecified)	D3 ag 33
Cc1ccc(Cl)cc1NC(=S)N/N=C/c1cccc2ccccc12	DRD3 antagonist -53
CC(C)(C)NC(=O)/C(=C/c1ccco1)c1ccccc1	none
Cc1cccc(NC(=O)CN2C(=O)c3ccccc3Sc3ncccc32)c1C	none (no result: DRD3 antagonist, a7 integrin act)
Cc1nc(-c2ccccn2)nc(SCC(=O)c2ccc(F)cc2)c1Cl	none
COc1ccc(C(=O)N/C(=C/c2cccnc2)C(=O)N2CCN(C)CC2)cc1OC	a7 integrin act 4.47µM
CN1CCN2c3ncccc3Cc3ccccc3[C@@H]2C1	none (no result: a7 integrin act)
CCC(=O)Nc1cccc2cccnc12	a7 integrin act inconclusive
CCCCCCCC/C=C\CCCCCCCC(=O)NCCc1ccc(O)c(O)c1	D3 ag 211 (no result: a7 integrin act)
CCOc1c2ccc(C(=O)NCc3cc(C(F)(F)F)cc(C(F)(F)F)c3)cc2nn1C	DRD3 antagonist inconclusive
Cc1ccc(Cc2c(-c3ccc(Br)cc3)nc3cc(C)ccn23)cc1	none
CCc1ccc(CNC(=O)C2CCCN(S(=O)(=O)N3CC(C)CC(C)C3)C2)cc1 (stereo unspecified)	none
CC(C)c1[nH]nc2c1C1(CCN(Cc3ccccc3)CC1)C(C#N)=C(N)O2	DRD3 antagonist -92
O=c1c2c(-c3ccccc3)csc2ncn1/N=C/c1ccc(O)c([N+](=O)[O-])c1	none
Nn1c(SCC(=O)NC2CCCCC2)nnc1C1CC1	DRD3 antagonist -63
CCN(CC)CCCNC(=O)c1cc(Nc2ccc(OC)cc2)nc2ccccc12	none
COc1ccccc1/C=C/C(=O)OCC(=O)NNC(=O)c1ccccc1	none
Cc1cccc(C)c1-n1nnnc1C1c2ccccc2C(=O)N1CCCN1CCOCC1 (stereo unspecified)	none (no result: a7 integrin act)
O=C(NCc1ccco1)c1ccc(COCC(F)(F)C(F)F)cc1	none
O=S(=O)(NCCc1csc(-c2ccc(C(F)(F)F)cc2)n1)c1ccc2c(c1)OCCO2	none
Cc1ccc2cccc(OCC(=O)Nc3ccc4c(c3)OCO4)c2n1	none
COc1ccc(S(=O)(=O)N2CCCCC2)cc1NC(=O)c1ccc2c(c1)OCO2	none
CC1=C(C)CC(C(=O)Nc2nc(-c3ccc(C)cc3C)c(C)s2)C(C(=O)O)C1 (stereo unspecified)	none
Cc1ccnc(NC(=O)CCNC(=O)c2ccccc2Cl)c1	none
C=CCOC(=O)C1=C(C)NC(SCC(=O)OCC)=C(C#N)C1c1ccc(O)c(OC)c1 (stereo unspecified)	none
COc1cc(OC)c2c(-c3ccccc3)cc(=O)oc2c1C(CCN1CCOCC1)c1ccc(N(C)C)cc1 (stereo unspecified)	none
O=S(=O)(Nc1cccc2cccnc12)c1ccc(S(=O)(=O)N2CCCC2)cc1	DRD3 antagonist -72
COc1ccccc1NS(=O)(=O)c1cc(NC(=O)C2=NNC(=O)CC2)ccc1C	none
